From PubChem BioAssay
Most compounds without a hit are left out; they make up all but 19% or so of the library.
HT1080 IDH1KD tx: HT-1080 IDH1 knockdown cell toxicity (counter line) | HT-1080 IDH1 knockdown viability, ATP luminescence, 48 h | Potency, µM (series often up to 46.1 µM), inactives show at the top dose activity, negative = toxicity, usual class: cytotoxic | actives 2% (n = 360,000) | AID 686971;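 note: 0% = DMSO wells and -100% = cell-free medium wells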
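Assay cells: HT-1080 with IDH1 knockdown, 750 per well, RPMI/5% FBS. Exposure: 48 h at 37 °C following 2 h pre-incubation. Read: CellTiter-Glo luminescence; fitted concentration-response, curve class assigned.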
HT1080-NT tox: kills 2HG-producing HT-1080-NT fibrosarcoma cells; actives 1.6% (n = 360,000); Potency, µM (top dose mostly 46.1 µM), without a hit: top-dose activity, negative = less viability, usual class: cytotoxic; HT-1080-NT fibrosarcoma viability, CellTiter-Glo ATP luminescence, 48 h; AID 686970;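 note: NT is the 2HG producing partner of a matched IDH1 knockdown line; 0% = DMSO-treated cells and -100% = media-only wells without cells; nearly all actives have a fitted effect of over 55% in size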
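Read-out is CellTiter-Glo luminescence after 10 minutes at room temperature, following 48 hours' compound treatment of HT-1080-NT cells (750 cells/well, RPMI, 5% FBS, 37 degrees C).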
DT40 TDP1 CPT: DT40-hTDP1 cell growth loss with CPT | chicken DT40 Tdp1-/-;hTDP1 cells + 20 nM CPT, ATP luminescence, 48 h | Potency, µM (titrated, usually from 46.2 µM), inactives show at the highest dose activity change, negative = growth inhibition, usual class: inhibitors | actives 12% (n = 420,000); note: nearly all actives have a fitted effect of over 55% in size
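Cell growth measured by CellTiter-Glo luminescence after a minimum 48 h, 37 C compound exposure with 20 nM CPT in Tdp1-knockout DT40 cells stably expressing hTDP1, seeded 400/well; qHTS titration format.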
KB-3-1 tox: kills parental KB-3-1 adenocarcinoma cells. KB-3-1 viability, CellTiter-Glo ATP luminescence, 72 h. actives 1.4% (n = 400,000). Potency, µM (series often up to 46.1 µM), usual class: cytotoxic; note: nearly all actives have a fitted effect of over 60% in size
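Luminescent ATP read-out (CellTiter-Glo) measures survival of drug-naive KB-3-1 cells after 72 h compound exposure at 37 °C. Titration series was screened from lowest to highest concentration, with DMSO vehicle plates as background controls.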
DT40 TDP1 no CPT: qHTS for Inhibitors of human tyrosyl-DNA phosphodiesterase 1 (TDP1): qHTS in cells in absence of CPT; actives 15% (n = 420,000); DT40 Tdp1-/- hTDP1 cells, no CPT, ATP luminescence, 48 h; Potency, µM (top dose mostly 46.2 µM), without a hit: at the top dose activity change, negative = growth inhibition, hits mostly inhibitors; AID 686978, 2013; note: nearly all actives have a fitted effect of over 55% in size
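Camptothecin absent (DMSO only). Human TDP1-complemented DT40 knockout cells, 400 cells/well, 37 °C for minimum 48 hr; ATP measured via CellTiter-Glo, 30 min dark incubation, luminescence.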
KB-V1 MDR tox: KB-V1 MDR subline cytotoxicity. KB-V1 MDR cells viability, CellTiter-Glo, 72 h. Potency, µM (top dose mostly 46.1 µM), most hits filed as cytotoxic. actives 3.4% (n = 400,000). AID 1347076; note: nearly all actives have a fitted effect of over 60% in size
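Cytotoxicity via CellTiter-Glo luminescence after 72 h compound exposure at 37 degrees C. Cells: drug-selected KB-V1 line, DMEM phenol-red free plus 10% FBS. Compounds tested at multiple concentrations; normalized data fitted to concentration-effect curves.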
* hit, by the source's call; i = inactive; ? = inconclusive; . = not tested or not shown; [ ] = dose if it differs, or a comment. Calls come from the whole dose curve; as a rule, active = well fitted curve in the direction sought with a large enough effect; inconclusive = small, poorly fitted or top-dose-only effect, or another doubt; inactive = no such curve, though single readings can be large; an effect the other way counts as inactive or inconclusive. Unless noted, % is set by controls: 0 for no effect and ±100 for the full control effect; potency is the fitted concentration of half-maximal effect.

SMILES | HT1080 IDH1KD tx | HT1080-NT tox | DT40 TDP1 CPT | KB-3-1 tox | DT40 TDP1 no CPT | KB-V1 MDR tox
COC(=O)c1cc(=O)n(Cc2ccc(F)cc2)c(=NCc2ccc(F)cc2)s1 | 9.3% | 13.8% | -3.2% | i | 1.2% | i
CCOc1ccc(-n2c(SCC(N)=O)nc3c([nH]c4ccccc43)c2=O)cc1 | ? | -13.2% | 13µM* | i | ? | i
CCN(CC)C(=O)[C@H]1C[C@H](CC(=O)NCc2ccco2)C(=O)N2CCc3c([nH]c4ccc(Cl)cc34)[C@]12C | -2.1% | -3.7% | 16.4µM* | i | 16.4µM* | i
CCN(CC)c1ccc(-c2nn3c(-c4cccnc4)nnc3s2)cc1 | -18.8% | -29.2% | 18.4µM* | 20.6µM* | 20.6µM* | 7.31µM*
CCCOc1ccccc1N/C(N)=N/c1nc(C)cc(C)n1 | -0.2% | 1.4% | ? | i | ? | i
Cc1c(C(=O)NC2CCCc3ccccc32)oc2ccc(S(=O)(=O)N3CCCCC3)cc12 (centres undefined) | 11.8% | -2.1% | 0.259µM* | i | ? | i
O=C(c1ccco1)N1CCN(Cc2nc3ccccc3c(=O)n2-c2ccc(F)cc2)CC1 | -14.2% | 4.8%[9.24 µM] | ? | i | ? | ?
COc1ccc(OC)c(NC(=S)N2CCC(C(O)(c3ccccc3)c3ccccc3)CC2)c1 | 17.3% | 0.5% | -9.0% | i | ? | ?
O=C(CN1CCCN(S(=O)(=O)c2ccc(Br)s2)CC1)Nc1ccc(Cl)cc1 | 17.8µM* | ? | ? | ? | ? | i
CCOc1ccc(NC(=O)c2cc(Cl)nc3ccccc23)cc1 | ? | ? | ? | ? | 14.6µM* | ?
CC(C)NS(=O)(=O)c1ccc(CCC(=O)N2CCCCC2)cc1 | 10.4% | 7.0% | 13.1% | i | -12.2% | i
COc1ccc(CN2C(=O)CCC2(C)c2nnnn2-c2c(C)cccc2C)cc1 (centres undefined) | 4.6% | -2.3% | ? | i | ? | ?
CC(C)C[C@@H](COCc1ccc(F)cc1)N1CCN(C(=O)c2cccc(C(F)(F)F)c2)CCC1=O | -12.9% | -25.1% | ? | i | ? | ?
Cc1ccc(NC(=O)C(=O)NCC(c2ccc3c(c2)OCO3)N2CCN(c3ccccc3)CC2)cc1 (centres undefined) | . | . | -0.4% | i | -17.3% | i
CCCCOc1ccc(CC(=O)NOC)cc1 | . | . | -3.0% | i | -10.5% | i
Cc1cccc2c(=O)cc(CSc3ccccc3NC(=O)c3cccc(Cl)c3)[nH]c12 | . | . | ? | i | ? | i
CC(Oc1ccc(F)cc1)C(=O)Nc1cccc(S(=O)(=O)N(C)c2ccccc2)c1 (centres undefined) | -4.7% | -18.2% | ? | i | 16.4µM* | ?
O=C(O)C1CCCCN1S(=O)(=O)c1ccccc1 (centres undefined) | -0.4% | -3.1% | 2.3% | i | 4.0% | ?
COc1ccc(-c2csc3ncnc(N4CCN(CCO)CC4)c23)cc1 | -18.6% | -2.0% | -23.4% | i | ? | i
CCOC(=O)c1c(NC(=O)C(C)Sc2cn(CCNC(=O)c3c(F)cccc3F)c3ccccc23)sc2c1CCC2 (centres undefined) | . | . | 20.6µM* | i | 16.4µM* | i
Cc1ccc(NC(=O)C2CCN(c3nc4ccccc4[nH]3)CC2)c(C)c1 | . | . | ? | i | ? | i
Cc1ccc(OCCCn2c(=O)sc3ccccc32)cc1 | -1.3% | -2.8% | -3.0% | i | -14.6% | i
C[C@@H]1CN([C@@H](C)CO)C(=O)CCCn2nncc2CO[C@H]1CN(C)Cc1cccnc1 | 0.4% | 8.5% | -3.4% | i | -1.5% | i
CC1(C)Oc2ccccc2OC1(O)c1ccc2ccccc2n1 (centres undefined) | -10.9% | -11.5% | ? | i | 18.4µM* | i
O=C(c1cccc(C(=O)N2CCN(c3ccccc3F)CC2)n1)N1CCN(c2ccccc2F)CC1 | -0.6% | -3.7% | ? | i | ? | i
SMILES | HT1080 IDH1KD tx | HT1080-NT tox | DT40 TDP1 CPT | KB-3-1 tox | DT40 TDP1 no CPT | KB-V1 MDR tox
Fc1cccc(NC(=S)NNc2c3ccccc3nc3ccccc23)c1 | 20.6µM* | ? | 1.3µM* | ? | 0.92µM* | ?
Cn1nnnc1Sc1ncnc2scc(-c3ccc(Br)cc3)c12 | . | . | . | 11.6µM* | . | ?
Cc1cccc(C)c1NC(=O)CN(C)C(=O)c1cc([N+](=O)[O-])ccc1N1CCOCC1 | -1.0% | -7.6% | -28.8% | i | -8.7% | i
COc1ccc(C(=O)N(c2ccc(OC)cc2)S(=O)(=O)c2ccc3c(c2)n(C)c(=O)n3C)cc1 | . | . | ? | i | ? | i
CCOc1ccc2[nH]c3c(N4CCN(C(=O)c5ccco5)CC4)ncnc3c2c1 | ? | ? | 16.4µM* | i | 13µM* | i
CCOc1ccc(S(=O)(=O)N2CCN(c3ccc(C)cc3C)CC2)cc1 | -8.3% | -17.2% | ? | i | ? | i
Cc1cc(Nc2ccccc2C(=O)O)ccc1Cl | . | . | -9.0% | . | -23.7% | .
N#CC1C(=O)NC(=O)C(C#N)C12CCCC(C(F)(F)F)C2 (centres undefined) | 2.5% | -0.9% | -10.8% | i | 3.2% | i
CC(C)(C)NC(=O)NC(=O)CSc1ncc(C(F)(F)F)cc1Cl | -3.8% | 9.9% | -22.9% | i | -27.1% | 13µM*
COc1ccc(C2c3ccc4ccccc4c3Oc3ncn(Cc4ccco4)c(=N)c32)cc1OC (centres undefined) | 20.6µM* | 20.6µM* | 23.1µM* | ? | 16.4µM* | ?
Cc1ccc2onc(CC(=O)Nc3cc(F)ccc3F)c2c1 | . | . | -14.0% | . | -29.9% | .
CNC(=O)C(=O)Nc1ccc2c(c1)N(S(=O)(=O)c1cccs1)CCC2 | 6.8% | -1.4% | ? | i | ? | i
COc1ccc(N2CC(O)=C(c3nc(-c4ccc(F)cc4)cs3)C2=N)cc1Cl | 23.1% | 16.8% | ? | i | ? | i
COc1cccc(-c2cncnc2Nc2ccc(F)cc2)c1 | . | . | -27.0% | . | -7.8% | .
CSc1nc(N(C)NC(=O)c2ccc(F)cc2)c2ccccc2n1 | 0.517µM* | ? | 0.581µM* | 0.651µM* | 0.731µM* | 1.03µM*
Clc1ccc(CN2CCN(c3ncnc4sc5c(c34)CCCC5)CC2)cc1Cl | . | . | 20.6µM* | i | 23.1µM* | ?
COc1ccc(CC(N)c2csc(Nc3ccc(S(C)(=O)=O)cc3)n2)cc1 (centres undefined) | -23.4% | -21.4% | ? | i | 23.1µM* | i
CNC(=O)C[C@H]1C(=O)N(CCc2ccccc2)C[C@@H]1C | 2.5% | 5.0% | -0.4% | i | -5.7% | i
